This is one part of a sample in which hits are shown more often than they occur.
ClpP mod – qHTS Assay for Activators of ClpP; Potency, µM (top dose mostly 57.5 µM), inactives show at the highest dose activity change, negative = active; AID 651965, 2013; hit rate 1.9% among 340,000; purified B. subtilis ClpP, FRET peptide cleavage, 20 min; active = well fitted falling curve with a large enough effect; inconclusive = small, poorly fitted or top-dose-only effect; inactive = no such curve, though single readings can be large or run the other way; also: potency is read from the fitted curve at half-maximal effect; the source files actives as falling curves though it sought activators and does not explain the sign; nearly all actives have a fitted effect of over 65% in size
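FRET quenching reversal measured ClpP activation: 10 microg/mL B. subtilis ClpP at pH 8 with the FRET-FV decapeptide, read at 430 nm after 320 nm excitation. The 20-min minus 0-min signal was scaled between DMSO/no-enzyme wells and ADEP (5.8 microM final).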
p53 reactivator – qHTS assay for re-activators of p53 using a Luc reporter | H1299 p53-A138V BP100-luciferase reporter, luminescence, 24 h | Potency, µM (titrated, usually from 92.2 µM), for inactives: at the highest dose activity change, positive = activation, hits mostly activators | hit rate 0.063% among 320,000 | AID 504706, 2011; active = well fitted activation curve with a large enough effect; inconclusive = small, poorly fitted or top-dose-only effect; inactive = no such curve, though single readings can be large or run the other way; also: potency is read from the fitted curve at half-maximal effect; % of control where 0% means no effect; nearly all actives have a fitted effect of over 45% in size
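H1299 (p53-null), stable ts p53-A138V + BP100-Luc; 1000 cells/well, Opti-MEM/10% FBS; cpd 4 pt, 1:5; 24 h, 37 deg C, 5% CO2; detection reagent 10 min RT; luminescence.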
Menin MLL FP FL – qHTS Assay for Inhibitors Targeting the Menin-MLL Interaction in MLL Related Leukemias: Competition With Fluorescein Labeled MLL-derived Peptide; Fluorescence polarization, fluorescein-MLL peptide displacement from menin; FP activity change, % at 61.4 µM; 290,000 tested, under 10 active; AID 1766, 2009; active = well fitted curve in the direction sought with a large enough effect in the polarisation, not every such curve was filed as active; inconclusive = small, poorly fitted or top-dose-only effect, or effect the other way, or a change in a side signal; inactive = no such curve, though single readings can be large or run the other way; the % refers to the polarisation; also: % of control where 0% means no effect
CXXC DNA block – qHTS Fluorescence Polarization Assay for Inhibitors of MLL CXXC domain - DNA interaction; MLL-CXXC / FITC-HOXA9 DNA fluorescence polarization; hit rate 0.037% among 290,000; Histone-lysine N-methyltransferase 2A (Homo sapiens), Q03164; Potency, µM (series often up to 115 µM), inactives show at the top dose activity change, negative = inhibition, usual class: inhibitors; active = well fitted inhibition curve with a large enough effect in the polarisation, with a control signal flat, not every such curve was filed as active; inconclusive = small, poorly fitted or top-dose-only effect, or effect the other way, or a change in a side signal; inactive = no such curve, though single readings can be large or run the other way; the % refers to the polarisation; also: potency is read from the fitted curve at half-maximal effect
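Fluorescence polarization: 7 uM MLL-CXXC (stock) preincubated 5 min with compounds, then 50 nM fluorescein-HOX-A9 DNA (stock) added; 30 min ambient. Buffer 50 mM Tris-HCl pH 7.5, 50 mM NaCl, 1 mM DTT, 0.05% BSA.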
Menin MLL FP TR – qHTS Assay for Inhibitors Targeting the Menin-MLL Interaction in MLL Related Leukemias: Competition With Texas Red Labeled MLL-derived Mutant Peptide; O00255; Menin + Texas Red MLL mutant peptide, fluorescence polarization; Potency, µM (doses to about 61.6 µM), inactives show at the highest dose FP activity change, negative = inhibition, usual class: inhibitors; hit rate 0.23% among 270,000; AID 1768, 2009; active = well fitted inhibition curve with a large enough effect in the polarisation, with a control signal flat, not every such curve was filed as active; inconclusive = small, poorly fitted or top-dose-only effect, or effect the other way, or a change in a side signal; inactive = no such curve, though single readings can be large or run the other way; the % refers to the polarisation; also: potency is read from the fitted curve at half-maximal effect; % of control where 0% means no effect
Target sequence (O00255 whole entry, looked up): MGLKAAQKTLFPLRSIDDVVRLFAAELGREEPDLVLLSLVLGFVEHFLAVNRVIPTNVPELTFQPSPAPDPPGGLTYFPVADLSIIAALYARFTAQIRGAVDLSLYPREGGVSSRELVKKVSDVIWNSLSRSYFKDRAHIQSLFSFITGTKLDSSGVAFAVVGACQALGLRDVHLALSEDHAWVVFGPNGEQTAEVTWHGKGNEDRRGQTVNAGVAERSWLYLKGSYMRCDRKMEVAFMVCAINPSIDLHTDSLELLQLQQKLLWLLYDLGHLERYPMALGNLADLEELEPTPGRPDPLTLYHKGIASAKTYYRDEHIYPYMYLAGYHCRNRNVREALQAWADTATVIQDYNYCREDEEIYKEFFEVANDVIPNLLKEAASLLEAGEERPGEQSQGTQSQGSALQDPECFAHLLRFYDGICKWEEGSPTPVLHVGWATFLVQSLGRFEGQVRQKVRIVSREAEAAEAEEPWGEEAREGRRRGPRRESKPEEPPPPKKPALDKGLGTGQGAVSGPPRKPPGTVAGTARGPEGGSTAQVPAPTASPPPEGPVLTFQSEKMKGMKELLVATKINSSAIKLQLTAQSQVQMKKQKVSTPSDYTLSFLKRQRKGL
* hit, by the source's call; u = inconclusive; x = no result given; [ ] = another dose, or the depositor's remark.

SMILES	ClpP mod	p53 reactivator	Menin MLL FP FL	CXXC DNA block	Menin MLL FP TR
Fc1ccc(-c2cc(C(F)(F)F)nc(NCc3cccs3)n2)cc1	32µM*	3%	1	3%	0%
COc1ccccc1CNC(=O)Cn1c(-c2cccs2)cc2cc(F)ccc21	32µM*	x	x	x	x
Cc1ccc(OCc2ccc(-c3nc(C#N)c(NCc4cccnc4)o3)o2)cc1	35µM*	x	x	x	x
O=C1c2cc3ccccc3c(-c3ccccc3)c2C(=O)N1c1ccccn1	32µM*	-6%	u	0%	9%
Cc1c(C(=O)NCc2ccccc2)sc2nc[nH]c(=O)c12	-52%	x	x	x	x
Cc1ccc2nc(COc3ccccc3NC(=O)C(C)(C)C)cc(=O)n2c1	25µM*	x	x	x	x
O=C(CCN1C(=O)NC2(CCCC2)C1=O)Nc1ccc(-c2nc3ccccc3s2)cc1	20µM*	x	x	x	x
Cc1ccc(S(=O)(=O)N2CCN(c3nc(-c4ccccc4)nc4ccccc34)CC2)cc1	-1%	x	x	x	x
N#Cc1nc(-c2ccc(OCc3ccccc3)cc2)oc1N1CCOCC1	28µM*	9%	2	1%	-21%
O=C(C[n+]1cccc(Cl)c1)c1ccc(O)c(O)c1	0%	x	x	x	x
Cc1ccc(NC(=O)C(=O)NCC(c2ccc3c(c2)OCO3)N2CCN(C)CC2)c(C)c1 (stereo not given)	-2%	x	x	x	x
O=c1[nH]/c(=C/c2ccc3c(c2)OCO3)c(=O)[nH]/c1=C/c1ccc2c(c1)OCO2	0%	x	x	x	x
O=C(CCc1nc(-c2ccccc2)c(-c2ccccc2)o1)OCc1ccc(Br)cc1	28µM*	-2%	-2	-3%	0%
COc1ccc(-c2ccc(-c3nnc(-c4cc(OC)ccc4OC)o3)cc2)cc1	16µM*	6%	1	1%	2%
COc1cccc([C@@H]2Oc3ccc(OC)cc3/C(=N/O[C@@H](C)CN3CCCCc4nc(C)c(C)cc43)[C@@H]2O)c1	x	x	u	x	-8%[11.7 µM]
C1=C(c2ccc(-c3ccccc3)cc2)Nc2ncnn2C1c1ccco1 (stereo not given)	16µM*	u	u	u	u
CC(=O)c1c(O)c2ccccc2n(C)c1=O	1%	-2%	-2	-4%	18%
Cc1cc(=O)c2cc(C(=O)Nc3ccc(C)c(C)c3)ccc2[nH]1	-3%	x	x	x	x
CCOC(=O)c1c(NC(=O)c2ccc(C)cc2)sc2c1CC(C)(C)OC2	25µM*	-3%	1	1%	-2%
COc1ccc(-c2nc(SCC(=O)NC3CCCC3)c(-c3ccc(OC)cc3)[nH]2)cc1	-25%	-2%	0	12%	u
O=C(CSc1ncc2c(n1)-c1ccccc1N(Cc1ccc(Cl)cc1)S2(=O)=O)c1ccc(Cl)cc1	-2%	x	x	x	x
CCc1cc2c(=O)c(Oc3ccccc3)c(C)oc2cc1O	7.9µM*	5%	4	1%	4%
OC1CCCN(Cc2c3ccccc3cc3ccccc23)C1 (stereo not given)	20µM*	-8%	-1	-10%	-5%
CCCCCNc1nc(-c2ccccc2)nc(-n2ccnc2)n1	25µM*	2%	3	3%	15%
CC(CCc1ccccc1)NC(=O)COC(=O)c1cccc2ccccc12 (stereo not given)	25µM*	2%	-2	11%	-9%
SMILES	ClpP mod	p53 reactivator	Menin MLL FP FL	CXXC DNA block	Menin MLL FP TR
COc1ccc(OC)c(CNC(=O)c2ccc(-c3nc(CSc4ccccc4)c(C)o3)cc2)c1	18µM*	x	x	x	x
COc1ccc2nc(NC(=O)C3CCCO3)sc2c1 (stereo not given)	0%	1%	-2	4%	15%
Clc1ccc[n+](CCCCC[n+]2cccc(Cl)c2)c1	-15%	x	x	x	x
CN=C1C=CC(=C(c2ccc(N(C)C)cc2)c2ccc(N(C)C)cc2)C=C1	x	x	-6	-1%	u
O=C(NC(Cc1ccccc1)c1ccc2c(c1)OCCCO2)c1ccccc1 (stereo not given)	-4%	-4%	7	23%	-8%
CC(=O)Nc1ccc(S(=O)(=O)NC(CC(=O)NCCc2ccccc2)C(C)C)cc1 (stereo not given)	0%	13%	3	-12%	0%
Cc1onc(-c2c(F)cccc2Cl)c1C(=O)NCc1ccc2c(c1)OCO2	28µM*	-32%	x	11%	x
COc1cc(NC(=O)c2oc3c(c2C)-c2nn(Cc4cccc(Cl)c4)cc2CC3)cc(OC)c1	20µM*	x	x	x	x
CO/N=C(\C(=O)N[C@@H]1C(=O)N2C(C(=O)[O-])=C(C[n+]3cccc4c3CCC4)CS[C@H]12)c1csc(N)n1	x	x	-1	10%	-4%
O=C(N/N=C/c1cccc(C(F)(F)F)c1)c1cc2c(s1)-c1ccccc1CC2	u	-5%	-3	-5%	1%
Cc1ccccc1CNC(=O)c1cccc(NC(=O)N2CCSc3ncccc32)c1	32µM*	x	x	x	x
Nc1c(C(=O)NCc2ccco2)c2nc3ccccc3nc2n1CCc1ccccc1F	28µM*	u	5	0%	13%
Cc1ccc(CNC(=O)c2cc3c(=O)n(Cc4cccnc4)ccc3nc2C)cc1	28µM*	x	x	x	x
N#Cc1ccc(C23CC4CC(CC(C4)C2)C3)[nH]c1=O	16µM*	3%	-4	-5%	-1%
Cc1nc2c(=O)n(C)c(=O)[nH]c2n1Cc1ccccc1	28µM*	30%	0	-5%	0%
O=C(COc1nnc2ccccn12)N1CCN(S(=O)(=O)c2ccccc2)CC1	32µM*	x	x	x	x
Cc1ccccc1OCCSc1nnc(-c2ccc([N+](=O)[O-])cc2)o1	3%	x	x	x	x
CN(C)CCNc1ncnc2sc(-c3ccccc3)cc12	1%	-7%	-1	-3%	-20%
COc1ccc(CCn2c(N)c(C(=O)NCc3ccco3)c3nc4ccccc4nc32)cc1OC	28µM*	11%	15	-3%	15%
Cc1cccn2c(=O)c3cc(C(=O)NCc4ccco4)c(=N)n(C(C)C)c3nc12	14µM*	8%	5	0%	-8%
COC(=O)c1[nH]c2ccc(C)cc2c1NC(=O)CN1CCCC(C)(C)C1	18µM*	-4%	3	-8%	34%
Cn1c(CCN2CCCCC2)nc2cc(NS(=O)(=O)c3ccccc3)ccc21	28µM*	21%	1	-2%	3%
Cc1cccc(OCc2ccc(-c3nc(C#N)c(NCc4cccnc4)o3)o2)c1	4%	x	x	x	x
COc1ccc(CN(Cc2ccccc2)C(=O)c2ccco2)cc1COc1ccc(NC(C)=O)cc1	0%	x	x	x	x
COc1ccc2oc(C(=O)OCC(=O)N3CCN(c4ccccc4)CC3)c(C)c2c1	-1%	10%	x	x	x
N#Cc1c(/N=C/c2ccco2)oc(-c2ccccc2)c1-c1ccccc1	u	-1%	-2	9%	4%
